Shiga toxin inh = blocks Shiga toxin action in Vero cells; Vero cells, Shiga toxin protein synthesis inhibition reporter; inhibition, % at 38.7 µM; 9.2% of 290,000 active; AID 2315; in the data active means inhibition mostly above about 28%, no sharp cut-off; inactive means mostly below about 43%; further: 0% is about no effect
Lassa entry inh = inhibitors of Lassa virus binding or cell entry. Lassa virus pseudotype entry inhibition, cell reporter. Potency, µM (titrated, usually from 37.9 µM), inactives show top-dose activity change, negative = inhibition, usual class: inhibitors. 1.2% of 300,000 active. AID 540256; calls by dose curve; tested in HEK293 cells; further: potency means the concentration at half of the fitted maximal effect; on the % scale 0 is the no-effect control and ±100 the full control effect; nearly all actives have a fitted effect of over 50% in size
Marburg entry inh = Marburg virus entry inhibition. 1.8% of 300,000 active. Marburg virus pseudotyped entry inhibition, cell reporter. AID 540276. Potency, µM (highest dose often 37.8 µM), for the others: top-dose activity change, negative = inhibition, actives largely listed as inhibitors; calls by dose curve; tested in HEK293 cells; further: potency means the concentration at half of the fitted maximal effect; on the % scale 0 is the no-effect control and ±100 the full control effect
AMA1 RON2 block = inhibitors of Plasmodium falciparum AMA1-RON2 interaction; AlphaScreen AMA1-biotinylated RON2 peptide binding; Potency, µM (doses to about 58.2 µM), for the others: top-dose activity change, negative = inhibition, usual class: inhibitors; 0.2% of 360,000 active; AID 720542; active means well fitted inhibition curve with a large enough effect; inconclusive means small, poorly fitted or top-dose-only effect; inactive means no such curve, though single readings can be large or run the other way;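 further: potency means the concentration at half of the fitted maximal effect; 0% = vehicle wells and -100% = peptide control; nearly all actives have a fitted effect of over 45% in size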
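AMA1 (3D7) with his tag at 25 nM final met compounds first, then biotinylated RON2 peptide at 25 nM; detection used donor plus acceptor beads, 10 µg/mL apiece, read by AlphaScreen after 30 min at room temperature.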
CHX counter = counter-screen for Shiga toxin inhibitors: cycloheximide protein synthesis inhibition; 12% of 300,000 active; cell reporter, cycloheximide protein synthesis inhibition counterscreen; max response, %; in the data active means max response mostly above about 13%, no sharp cut-off; inactive means mostly below about 14%; further: read at 38.3 µM for the half of the compounds with a filed dose; 0% is about no effect
Starred values were filed as active, the others as inactive; u = inconclusive; x = not tested or not shown; [ ] = another dose, or the depositor's remark. Many of the other results were omitted from the sample, so hits are more common in it than they were.

SMILES	Shiga toxin inh	Lassa entry inh	Marburg entry inh	AMA1 RON2 block	CHX counter
O=C(N/N=C/c1ccccc1OC(=O)c1ccc2c(c1)OCO2)c1ccccc1	64*	u	0%	17%	21*
O=C1c2ccccc2C(=O)N1CCC1=CCCCC1	89*	21%	10%	-21%	41*
COc1cc2oc3ccccc3c2cc1N(CC(=O)N(C)C)S(=O)(=O)c1ccc(C)cc1	-20	24%	-8%[46.1 µM]	1%	-6
CC(C)OC(=O)c1c(NC(=O)C2c3ccccc3Oc3ccccc32)sc2c1CCCC2	x	5%[46.1 µM]	-25%[46.1 µM]	x	x
COc1cccc(/C=N/n2cnc3ccccc32)c1OC	71	0%	u	-3%	31*
COc1ccc(-c2cn(CCc3c[nH]c4ccccc34)nn2)cc1	20	x	x	26%	7.4*
CCOC(=O)C1=C(C)N(CC(C)C)C(=O)/C1=C\c1ccc(OCC(=O)Nc2ccccc2)cc1	-1	-6%	-21%	-17%	12
CCc1ccccc1NC(=O)CC1NCCNC1=O (stereo unspecified)	x	-7%[46.1 µM]	4%[46.1 µM]	x	x
Cc1ccc(-c2noc(-c3ccoc3C)n2)cc1	83*	u	u	-29%	49*
COC(=O)c1ccc(CO/N=C2\CCCc3nonc32)cc1	53	2%	u	3%	44*
C=C1CCC(O)C2(C)CCC3C(C)C(=O)OC3C12O (stereo unspecified)	4	-8%[46.1 µM]	4%[46.1 µM]	-3%	-3
Nc1nc(-c2ccccc2)cn1/N=C/c1ccccc1	34	-6%[46.1 µM]	u	56%	38*
CN(Cc1ccccc1)CC(O)COc1ccc(CNCc2ccc(Cl)s2)cc1 (stereo unspecified)	7	u	2.5µM*	-13%	-1
CCOC(=O)Cn1nnc(-c2cccc(OC)c2)n1	109*	6%	9%	1%	43*
COc1ccc(C(CNC(=O)C2CC2)N(C)C)cc1 (stereo unspecified)	27*	x	x	5%	17*
Cc1ccc2nc(SCc3nc4ccccc4c(=O)[nH]3)[nH]c2c1	69*	u	u	49%	27*
CCOc1ccc(Oc2cc(N)cc([N+](=O)[O-])c2)cc1	53*	0%[46.1 µM]	12%[46.1 µM]	-20%	18
Cc1c(Cl)cccc1N1C(N)=C(C#N)C(c2cc(CN3CCOCC3)cs2)C2=C1CCCC2=O (stereo unspecified)	x	-1%[46.1 µM]	-2%[46.1 µM]	x	x
CCCCc1ccc(S(=O)(=O)NC(=O)C2(C)CCN2C(=O)c2cccc(F)c2)cc1 (stereo unspecified)	x	x	x	-2%	x
CC(=O)N/C(N)=N/c1nc(=O)c2ccccc2s1	55*	x	x	-5%	35*
O=C(/C=C/c1ccccc1Cl)NCc1ccccc1	51*	-21%	6%	-2%	29*
CCCCN1/C(=C/c2ccc3ccccc3[n+]2CC)Sc2ccccc21	-9	2.2µM*	5.6µM*	-6%	-2
CC(=O)Nc1ccc(OC(=O)c2cccs2)cc1	71*	13%	-1%	-5%	34*
Cc1ccc(NC(=O)C(C)N2C(=O)c3ccccc3C2=O)c(C)c1 (stereo unspecified)	-3	x	x	3%	-4
Cc1cc(C)c2oc(-c3ccc(Cl)c(NC(=O)c4ccc(C#N)cc4F)c3)nc2c1	39*	8%	21%	-2%	48*
SMILES	Shiga toxin inh	Lassa entry inh	Marburg entry inh	AMA1 RON2 block	CHX counter
Cc1sc2ncnc(NCC(c3ccccc3)N(C)C)c2c1C (stereo unspecified)	-19	-19%[46.1 µM]	u	-9%	-3
Cc1ccc(-c2nc3ccccc3c(=O)n2-c2ccncc2)cc1	-4	-14%	8%	-4%[2.32 µM]	1
COc1cc([N+](=O)[O-])ccc1NC(=O)Nc1nc2c(s1)CCCC2	10	5%	u	2%	-2
Cc1c(C(=O)NC2CCC(C)CC2)oc2ccccc12 (stereo unspecified)	61*	x	x	-6%	46*
O=C(Nc1ccc(Cl)c(Cl)c1)Nc1ccccc1C(=O)O	41	3.5µM*	u	0%	30*
O=C(C1CCN(c2ncnc3c2nc2n3CCCCC2)CC1)N1CCN(c2cccc(Cl)c2)CC1	-9	-21%[46.1 µM]	x	-4%	17
Cc1ccc(NC(=O)CSc2nnc(-c3ccco3)c(-c3ccco3)n2)cc1	1	2.8µM*	-16%	-15%	15
N#Cc1ccsc1NC(=O)c1ccc(Cl)c([N+](=O)[O-])c1	99*	x	x	0%	51*
O=C(CCc1nnc(Cc2cccc(C(F)(F)F)c2)o1)NC1CC1	15	2%[46.1 µM]	-2%[46.1 µM]	-4%	2
CC(=O)Nc1ccc(SCC(c2ccccc2)N2CCN(C)CCC2=O)cc1 (stereo unspecified)	116*	x	x	x	68*
CC(=O)NC12CC3CC(C1)CC(C(=O)Oc1ccc(N(C)S(=O)(=O)c4cc(C)ccc4C)cc1)(C3)C2	x	u	-3%[46.1 µM]	-8%	x
O=C(Nc1ccc2c(c1)CCC2)c1cc(F)cc(F)c1	x	-7%	-15%	22%	x
CCOC(=O)CCCCC(=O)c1[nH]c(=O)[nH]c1CN1CCOCC1	-12	3%	-25%	9.5µM*	-2
N#Cc1nc(COc2ccccc2F)oc1NCCc1ccccc1	57*	1%	-15%	-34%	27*
Cc1ccc(NC(=O)/C=C/c2ccc(Cl)cc2)c(Br)c1	x	1%[46.1 µM]	x	x	x
O=C1C(Cl)=C(N2CCCC2)C(=O)N1c1ccc(F)cc1	10	9%	2%	20%	-2
Clc1ccc2c(c1)C(C1=NCCN1)c1ccccc1CS2 (stereo unspecified)	-5	u	1.3µM*	10%	-5
O[C@H]1CN(Cc2cccs2)[C@@H](c2ccc(Cl)cc2)C[C@H]1n1cc(C2CC2)nn1	x	-24%[46.1 µM]	x	x	x
Cc1ccc(/C=C/C(=O)NCc2cccs2)c(C)c1	53*	u	u	27%	37*
CC(=NNc1ccc2ccccc2n1)c1ccccc1O	x	3.2µM*	u	28%	x
Cc1nc(Sc2ccccc2)c(C#N)cc1-c1ccccc1	50*	4%	16%	45%	28*
COc1ccc(CCNC(=O)C(=O)NCC2OCCN2S(=O)(=O)c2ccc3c(c2)OCCO3)cc1OC (stereo unspecified)	-19	-23%	u	-3%	-1
Cc1ccc(S(=O)(=O)Nc2ccc(Cl)cn2)cc1C	3	3%[46.1 µM]	-10%[46.1 µM]	-2%	3
O=C1CCCc2cc(S(=O)(=O)N3CCCC(C(=O)Nc4ccc(F)c(Cl)c4)C3)ccc2N1 (stereo unspecified)	x	-27%[46.1 µM]	x	x	x
Cc1c(C(=O)Nc2nc3ccccc3[nH]2)oc2c(Cl)cccc12	76*	u	9%[46.1 µM]	38%	32*
O=C(CSc1nc(C(F)(F)F)cc(=O)[nH]1)N1CCC(Cc2ccccc2)CC1	x	30%	-1%[46.1 µM]	-1%	x
CC(NC(=O)c1ccccc1Br)c1nnc(SCC(=O)NC2=NCCS2)n1C (stereo unspecified)	-6	1%[46.1 µM]	10%[46.1 µM]	0%	-4

High-throughput results: PubChem, National Center for Advancing Translational Sciences (NCATS)
